Measurements reported in PubChem BioAssay (NCATS).
“And” between values parts separate entries of the source, which are not always exact repeats. Equal values may be shown once. Results filed as inconclusive are left out. The source made the active and inactive calls. Unless noted, calls follow the shape of the dose curve; as a rule, active = well fitted curve in the direction sought with a large enough effect; inconclusive = small, poorly fitted or top-dose-only effect, or another doubt; inactive = no such curve, though single readings can be large; an effect the other way counts as inactive or inconclusive.

How the values were obtained:
[1] = qHTS assay for small molecule disruptors of the mitochondrial membrane potential - 5 hr assay (AID 651755; calls by dose curve; also: potency is read from the fitted curve at half-maximal effect; nearly all actives have a fitted effect of over 40% in size); details: JC-1-type ratio dye
Outline: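 Membrane-potential dye readout: red aggregate (540 ex/590 em) versus green monomer (490 ex/535 em) fluorescence after 30 min dye loading, following 5 hr compound exposure at 37C of overnight-plated HepG2 cells.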

[2] = qHTS assay for environmental chemicals that activate the Aryl hydrocarbon Receptor (AhR) signaling pathway (AID 651777); details: 1A2-DRE human hepatoma cells, luciferase, 24 h; stronger effect = higher value; also: % of control where 0% means no effect; nearly all actives have a fitted effect of over 15% in size
Outline: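 Measured luciferase activity, read 30 min after One-Glo addition at room temperature, from human hepatoma cells bearing a dioxin response element–CYP1A2 promoter reporter and exposed to compound for 24 hr at 37 C.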

[3] = qHTS assay for small molecule agonists of the antioxidant response element (ARE) signaling pathway measured by Nrf2-dependant transcriptional activity - cell viability counter screen (AID 720653; active = well fitted curve in the direction sought with a large enough effect in the repeat runs; an effect the other way counts as inactive or inconclusive; also: % is scaled to controls: 0 for no effect and ±100 for the full control effect); details: ARE-bla HepG2 viability, CellTiter-Glo ATP luminescence, 16 h; max response: stronger effect = lower value
Outline: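 Cytotoxicity counter screen: intracellular ATP quantified by CellTiter-Glo luminescence in the same ARE-bla HepG2 plates, after 16 h compound exposure and a 2 h beta-lactamase substrate step.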

[4] = qHTS assay for cell viability of HEK293 cells (AID 743288); details: ATP luminescence (CellTiter-Glo), 18 h; max response: stronger effect = lower value; also: % is scaled to controls: 0 for no effect and ±100 for the full control effect; nearly all actives have a fitted effect of over 50% in size
Outline: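 Viable-cell counts were inferred from luciferase-based ATP content in HEK293 cells seeded at 2,000/well, pre-incubated ≥5 h, then dosed with DMSO-solubilised compounds for 18 h at 37 C.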

[5] = S16 Schwann cell PMP22 intronic element beta-lactamase assay (AID 624044; calls by dose curve;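 also: 0% = DMSO and -100% = potassium clavulanate positive control; nearly all actives have a fitted effect of over 15% in size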); details: S16 rat Schwann cells, PMP22 element beta-lactamase FRET, 24 h; series mostly up to 38.3 µM
Outline: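 Beta-lactamase reporter under a PMP22 intronic regulatory element in stable S16 rat Schwann cells; 24 h compound exposure. 460 nm blue signal normalized between DMSO (0%) and potassium clavulanate, with 535 nm FRET tracking viability; curves classed by r2 and response.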

[6] = tested on: ATS189; assay: qHTS profiling for inhibitors of Plasmodium falciparum proliferation (AID 504749); also: potency is read from the fitted curve at half-maximal effect; nearly all actives have a fitted effect of over 60% in size; details: P. falciparum in erythrocytes, SYBR Green DNA, 72 h; series mostly up to 28.7 µM
Outline: (§1)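 SYBR Green fluorescence of parasite DNA, read after lysis and overnight dark incubation, measured growth over 72 h in erythrocyte culture at 0.3% parasitemia and 2.5% hematocrit. Data normalised to DMSO and 0.29 uM artemisinin, with plate-drift correction.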

[7] = tested on: CP191; assay: as above; details: P. falciparum in erythrocytes, SYBR Green DNA, 72 h; series mostly up to 28.7 µM
Outline: as §1

[8] = tested on: CP260; assay: as above; details: P. falciparum in erythrocytes, SYBR Green DNA, 72 h; series mostly up to 28.7 µM
Outline: as §1

[9] = tested on: CP265; assay: as above; details: P. falciparum in erythrocytes, SYBR Green DNA, 72 h; series mostly up to 28.7 µM
Outline: as §1

[10] = tested on: DIV14; assay: as above; details: P. falciparum in erythrocytes, SYBR Green DNA, 72 h; series mostly up to 28.7 µM
Outline: as §1

[11] = tested on: DIV17; assay: as above; details: P. falciparum in erythrocytes, SYBR Green DNA, 72 h; series mostly up to 28.7 µM
Outline: as §1

[12] = tested on: ECU; assay: as above; details: P. falciparum in erythrocytes, SYBR Green DNA, 72 h; series mostly up to 28.7 µM
Outline: as §1

[13] = tested on: HB3; assay: as above; details: P. falciparum in erythrocytes, SYBR Green DNA, 72 h; series mostly up to 28.7 µM
Outline: as §1

[14] = tested on: N140; assay: as above; details: P. falciparum in erythrocytes, SYBR Green DNA, 72 h; series mostly up to 28.7 µM
Outline: as §1

[15] = tested on: P93_24; assay: as above; details: P. falciparum in erythrocytes, SYBR Green DNA, 72 h; series mostly up to 28.7 µM
Outline: as §1

[16] = tested on: P94_40; assay: as above; details: P. falciparum in erythrocytes, SYBR Green DNA, 72 h; series mostly up to 28.7 µM
Outline: as §1

[17] = tested on: PC26; assay: as above; details: P. falciparum in erythrocytes, SYBR Green DNA, 72 h; series mostly up to 28.7 µM
Outline: as §1

[18] = tested on: TAB109; assay: as above; details: P. falciparum in erythrocytes, SYBR Green DNA, 72 h; series mostly up to 28.7 µM
Outline: as §1

[19] = tested on: TAB113; assay: as above; details: P. falciparum in erythrocytes, SYBR Green DNA, 72 h; series mostly up to 28.7 µM
Outline: as §1

[20] = tested on: TAB165; assay: as above; details: P. falciparum in erythrocytes, SYBR Green DNA, 72 h; series mostly up to 28.7 µM
Outline: as §1

Nc1ccc(N)c([N+](=O)[O-])c1
inactive: activation [2] 3.75% | max response [3] -19.5% and -28.1% | max response [4] -1.33% and -23.7%
active: Potency [1] 29800 nM

O=C(CC1NCCC[C@H]1O)Cn1cnc2cc(Br)c(Cl)cc2c1=O (stereo not given in full)
inactive: Potency [5]
active: Potency [6] 4470 nM | Potency [7] 2820 nM | Potency [8] 2510 nM | Potency [9] 5010 nM | Potency [10] 3010 nM | Potency [11] 3380 nM | Potency [12] 5010 nM | Potency [13] 2000 nM | Potency [14] 3160 nM | Potency [15] 1410 nM | Potency [16] 1410 nM | Potency [17] 3790 nM | Potency [18] 794 nM | Potency [19] 2240 nM | Potency [20] 1000 nM
